Laboratory results published in PMC8384837, “Expanding the binding specificity for RNA recognition by a PUF domain”.

Legend:
Experiment in all cases: yeast three-hybrid, YBZ-1, SC-Leu-His + 0.5 mM 3-AT, 4 days
Details in all cases: tags: N-Gal4 AD-HA kept; label: inside an RPR1-promoter hybrid RNA with tandem MS2 sites; ssRNA
PUM1 PUF domain R7-GRR = PUM1 PUF domain R7-GRR (Homo sapiens, UniProt Q14671 828-1176, S1079G;N1080R;E1083R)
How it was run: (§1)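 The interaction score is the log change in how often each variant appears, from input to selection. Frequencies came from PCR-amplified, Illumina-sequenced repeat regions of Pumilio-1 PUF domain libraries grown in strain YBZ-1 (LexA–MS2 coat fusion, HIS3 reporter) alongside matching RNA elements. Input plates were SC-Leu and selection plates were SC-Leu-His + 0.5 mM 3-AT, each for four days, and the log2 calculation used a pseudocount of 1 where a variant was absent.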

PUM1 PUF domain R1-RSV = PUM1 PUF domain R1-RSV (Homo sapiens, UniProt Q14671 828-1176, S863R;R864S;Q867V)
How it was run: as §1

PUM1 PUF domain R1-GLQ = PUM1 PUF domain R1-GLQ (Homo sapiens, UniProt Q14671 828-1176, S863G;R864L)
How it was run: as §1

PUM1 PUF domain R1-RIM = PUM1 PUF domain R1-RIM (Homo sapiens, UniProt Q14671 828-1176, S863R;R864I;Q867M)
How it was run: as §1

PUM1 PUF domain R1-KRS = PUM1 PUF domain R1-KRS (Homo sapiens, UniProt Q14671 828-1176, S863K;Q867S)
How it was run: as §1

PUM1 PUF domain R5-PRG = PUM1 PUF domain R5-PRG (Homo sapiens, UniProt Q14671 828-1176, C1007P;Q1011G)
How it was run: as §1

PUM1 PUF domain R5-RRV = PUM1 PUF domain R5-RRV (Homo sapiens, UniProt Q14671 828-1176, C1007R;Q1011V)
How it was run: as §1

PUM1 PUF domain R5-NGS = PUM1 PUF domain R5-NGS (Homo sapiens, UniProt Q14671 828-1176, C1007N;R1008G;Q1011S)
How it was run: as §1

PUM1 PUF domain R3-LNA = PUM1 PUF domain R3-LNA (Homo sapiens, UniProt Q14671 828-1176, C935L;R936N;Q939A)
How it was run: as §1

PUM1 PUF domain R5-RHH = PUM1 PUF domain R5-RHH (Homo sapiens, UniProt Q14671 828-1176, C1007R;R1008H;Q1011H)
How it was run: as §1

PUM1 PUF domain R5-SAP = PUM1 PUF domain R5-SAP (Homo sapiens, UniProt Q14671 828-1176, C1007S;R1008A;Q1011P)
How it was run: as §1

PUM1 PUF domain R8-QFP = PUM1 PUF domain R8-QFP (Homo sapiens, UniProt Q14671 828-1176, N1122Q;Y1123F;Q1126P)
How it was run: as §1

PUM1 PUF domain R1-KLM = PUM1 PUF domain R1-KLM (Homo sapiens, UniProt Q14671 828-1176, S863K;R864L;Q867M)
How it was run: as §1

PUM1 PUF domain R1-SRE = PUM1 PUF domain R1-SRE (Homo sapiens, UniProt Q14671 828-1176, Q867E)
How it was run: as §1

PUM1 PUF domain R7-GSK = PUM1 PUF domain R7-GSK (Homo sapiens, UniProt Q14671 828-1176, S1079G;N1080S;E1083K)
How it was run: as §1

PUM1 PUF domain R6-RWW = target: T1, PUM1 PUF domain R6-RWW (Homo sapiens, UniProt Q14671 828-1176, N1043R;Y1044W;Q1047W)
T1 sequence: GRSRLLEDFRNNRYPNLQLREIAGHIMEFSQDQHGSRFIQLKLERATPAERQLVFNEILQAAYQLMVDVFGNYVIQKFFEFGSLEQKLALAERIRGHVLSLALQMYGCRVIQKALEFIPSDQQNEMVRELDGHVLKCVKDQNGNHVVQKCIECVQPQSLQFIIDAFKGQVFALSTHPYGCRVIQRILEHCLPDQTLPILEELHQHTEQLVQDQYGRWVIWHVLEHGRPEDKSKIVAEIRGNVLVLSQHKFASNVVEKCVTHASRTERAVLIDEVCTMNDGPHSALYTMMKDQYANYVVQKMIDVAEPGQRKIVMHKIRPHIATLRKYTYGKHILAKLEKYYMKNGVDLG
How it was run: as §1

PUM1 PUF domain R3-LYT = PUM1 PUF domain R3-LYT (Homo sapiens, UniProt Q14671 828-1176, C935L;R936Y;Q939T)
How it was run: as §1

PUM1 PUF domain R4-LNA = PUM1 PUF domain R4-LNA (Homo sapiens, UniProt Q14671 828-1176, N971L;H972N;Q975A)
How it was run: as §1

PUM1 PUF domain R3-KSS = PUM1 PUF domain R3-KSS (Homo sapiens, UniProt Q14671 828-1176, C935K;R936S;Q939S)
How it was run: as §1

PUM1 PUF domain R2-SWR = PUM1 PUF domain R2-SWR (Homo sapiens, UniProt Q14671 828-1176, N899S;Y900W;Q903R)
How it was run: as §1

Chain of PUM1 PUF domain R1-KLM (Q14671 828-1176 S863K/R864L/Q867M): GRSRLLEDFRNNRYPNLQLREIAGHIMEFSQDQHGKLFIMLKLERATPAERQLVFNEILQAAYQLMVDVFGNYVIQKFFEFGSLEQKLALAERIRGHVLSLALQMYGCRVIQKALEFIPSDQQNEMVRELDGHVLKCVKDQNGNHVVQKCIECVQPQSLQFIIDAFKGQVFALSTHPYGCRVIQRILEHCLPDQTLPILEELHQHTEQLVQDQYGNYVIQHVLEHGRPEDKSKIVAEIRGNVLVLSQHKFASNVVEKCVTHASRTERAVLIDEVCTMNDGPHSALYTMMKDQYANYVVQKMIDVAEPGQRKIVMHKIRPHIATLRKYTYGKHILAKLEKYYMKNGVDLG
Chain of PUM1 PUF domain R5-SAP (Q14671 828-1176 C1007S/R1008A/Q1011P): as the sequence (Q14671 828-1176 S863K/R864L/Q867M) above, with K36S, L37R, M40Q, C180S, R181A, Q184P counted along it
Chain of PUM1 PUF domain R2-SWR (Q14671 828-1176 N899S/Y900W/Q903R): as the sequence (Q14671 828-1176 S863K/R864L/Q867M) above, with K36S, L37R, M40Q, N72S, Y73W, Q76R counted along it
Chain of PUM1 PUF domain R7-GSK (Q14671 828-1176 S1079G/N1080S/E1083K): as the sequence (Q14671 828-1176 S863K/R864L/Q867M) above, with K36S, L37R, M40Q, S252G, N253S, E256K counted along it
Chain of PUM1 PUF domain R5-RHH (Q14671 828-1176 C1007R/R1008H/Q1011H): as the sequence (Q14671 828-1176 S863K/R864L/Q867M) above, with K36S, L37R, M40Q, C180R, R181H, Q184H counted along it
Chain of PUM1 PUF domain R5-NGS (Q14671 828-1176 C1007N/R1008G/Q1011S): as the sequence (Q14671 828-1176 S863K/R864L/Q867M) above, with K36S, L37R, M40Q, C180N, R181G, Q184S counted along it

With “GGCUAGAACUAGUGGAUCCCCCGGCGCCCGGCGGCUCGAGCCCGGGUAAGUCUAAAUAGUCUGCAUGCCGCCGGGCGCCAUGCCUGCAGGUCGACUCUAGAAAACAUG” the binding signal (PUM1 PUF domain R7-GRR) was 2.81 log2 enrichment (interaction score).

In the case of “GGCUAGAACUAGUGGAUCCCCCGGCGCCCGGCGGCUCGAGCCCGGGUAAGUGUAAAUUGUCUGCAUGCCGCCGGGCGCCAUGCCUGCAGGUCGACUCUAGAAAACAUG”, the binding signal (PUM1 PUF domain R1-RSV) is reported as 2.17 log2 enrichment (interaction score), the binding signal (PUM1 PUF domain R1-GLQ) is reported as 2.93 log2 enrichment (interaction score) and the binding signal (PUM1 PUF domain R1-RIM) is reported as 3.48 log2 enrichment (interaction score). The binding signal (PUM1 PUF domain R1-KRS) was 4.93 log2 enrichment (interaction score).

In the case of “GGCUAGAACUAGUGGAUCCCCCGGCGCCCGGCGGCUCGAGCCCGGGUAAGUGUUAAUAGUCUGCAUGCCGCCGGGCGCCAUGCCUGCAGGUCGACUCUAGAAAACAUG”, the binding signal (PUM1 PUF domain R5-PRG) is reported as 3.9 log2 enrichment (interaction score), the binding signal (PUM1 PUF domain R5-RRV) is reported as 4.92 log2 enrichment (interaction score) and the binding signal (PUM1 PUF domain R5-NGS) is reported as 4.12 log2 enrichment (interaction score).

For “GGCUAGAACUAGUGGAUCCCCCGGCGCCCGGCGGCUCGAGCCCGGGUAAGUGUAAGUAGUCUGCAUGCCGCCGGGCGCCAUGCCUGCAGGUCGACUCUAGAAAACAUG”, the binding signal (PUM1 PUF domain R3-LNA) was 3.41 log2 enrichment (interaction score).

“GGCUAGAACUAGUGGAUCCCCCGGCGCCCGGCGGCUCGAGCCCGGGUAAGUGUGAAUAGUCUGCAUGCCGCCGGGCGCCAUGCCUGCAGGUCGACUCUAGAAAACAUG” was tested, and the binding signal (PUM1 PUF domain R5-PRG) was 2.67 log2 enrichment (interaction score), the binding signal (PUM1 PUF domain R5-RRV) was 1.41 log2 enrichment (interaction score) and the binding signal (PUM1 PUF domain R5-RHH) was 3.25 log2 enrichment (interaction score). The binding signal (PUM1 PUF domain R5-SAP) was 3.23 log2 enrichment (interaction score).

In the case of “GGCUAGAACUAGUGGAUCCCCCGGCGCCCGGCGGCUCGAGCCCGGGUAAGCGUAAAUAGUCUGCAUGCCGCCGGGCGCCAUGCCUGCAGGUCGACUCUAGAAAACAUG”, the binding signal (PUM1 PUF domain R8-QFP) is reported as 4.49 log2 enrichment (interaction score).

With “GGCUAGAACUAGUGGAUCCCCCGGCGCCCGGCGGCUCGAGCCCGGGUAAGUGUAAAUGGUCUGCAUGCCGCCGGGCGCCAUGCCUGCAGGUCGACUCUAGAAAACAUG” the binding signal (PUM1 PUF domain R1-KLM) was 0.59 log2 enrichment (interaction score), the binding signal (PUM1 PUF domain R1-SRE) was 4.42 log2 enrichment (interaction score) and the binding signal (PUM1 PUF domain R1-KRS) was 2.96 log2 enrichment (interaction score).

“GGCUAGAACUAGUGGAUCCCCCGGCGCCCGGCGGCUCGAGCCCGGGUAAGUUUAAAUAGUCUGCAUGCCGCCGGGCGCCAUGCCUGCAGGUCGACUCUAGAAAACAUG” was tested, and the binding signal (PUM1 PUF domain R7-GRR) was 5.06 log2 enrichment (interaction score) and the binding signal (PUM1 PUF domain R7-GSK) was 4.61 log2 enrichment (interaction score).

For “GGCUAGAACUAGUGGAUCCCCCGGCGCCCGGCGGCUCGAGCCCGGGUAAGUGUCAAUAGUCUGCAUGCCGCCGGGCGCCAUGCCUGCAGGUCGACUCUAGAAAACAUG”, the binding signal (PUM1 PUF domain R5-PRG) was 1.67 log2 enrichment (interaction score) and the binding signal (PUM1 PUF domain R5-RRV) was 4.84 log2 enrichment (interaction score).

With “GGCUAGAACUAGUGGAUCCCCCGGCGCCCGGCGGCUCGAGCCCGGGUAAGUGUAAAUAGUCUGCAUGCCGCCGGGCGCCAUGCCUGCAGGUCGACUCUAGAAAACAUG” the binding signal (PUM1 PUF domain R5-PRG) was 3.3 log2 enrichment (interaction score), the binding signal (PUM1 PUF domain R5-RRV) was 2.01 log2 enrichment (interaction score) and the binding signal (PUM1 PUF domain R6-RWW) was 4.3 log2 enrichment (interaction score). The binding signal (PUM1 PUF domain R3-LYT) was 3.3 log2 enrichment (interaction score).

With “GGCUAGAACUAGUGGAUCCCCCGGCGCCCGGCGGCUCGAGCCCGGGUAAGUGUAUAUAGUCUGCAUGCCGCCGGGCGCCAUGCCUGCAGGUCGACUCUAGAAAACAUG” the binding signal (PUM1 PUF domain R4-LNA) was 2.84 log2 enrichment (interaction score).

“GGCUAGAACUAGUGGAUCCCCCGGCGCCCGGCGGCUCGAGCCCGGGUAAGUGUAAUUAGUCUGCAUGCCGCCGGGCGCCAUGCCUGCAGGUCGACUCUAGAAAACAUG” was tested, and the binding signal (PUM1 PUF domain R3-LNA) was 2.71 log2 enrichment (interaction score), the binding signal (PUM1 PUF domain R3-KSS) was 2.98 log2 enrichment (interaction score) and the binding signal (PUM1 PUF domain R3-LYT) was 5.26 log2 enrichment (interaction score).

In the case of “GGCUAGAACUAGUGGAUCCCCCGGCGCCCGGCGGCUCGAGCCCGGGUAAGUGUAAAUCGUCUGCAUGCCGCCGGGCGCCAUGCCUGCAGGUCGACUCUAGAAAACAUG”, the binding signal (PUM1 PUF domain R1-RSV) is reported as 3.6 log2 enrichment (interaction score), the binding signal (PUM1 PUF domain R1-KLM) is reported as 3.89 log2 enrichment (interaction score) and the binding signal (PUM1 PUF domain R1-KRS) is reported as 5.16 log2 enrichment (interaction score).

For “GGCUAGAACUAGUGGAUCCCCCGGCGCCCGGCGGCUCGAGCCCGGGUAAGUGUAAACAGUCUGCAUGCCGCCGGGCGCCAUGCCUGCAGGUCGACUCUAGAAAACAUG”, the binding signal (PUM1 PUF domain R2-SWR) was 4.79 log2 enrichment (interaction score).
